High-throughput results as filed in PubChem.
SENP8 block-1 – human SENP8 protease inhibitors, primary screen, biochemical, fluorescence, Nedd8 protein substrate, uHTS; Sentrin-specific protease 8 (Homo sapiens), Q96LD8; recombinant SENP8; inhibition, % at 20 µM; actives 0.64% (n = 360,000); in the data active = inhibition mostly above about 40%, no sharp cut-off; inactive = mostly below about 27%
Target sequence (Q96LD8 whole entry, looked up): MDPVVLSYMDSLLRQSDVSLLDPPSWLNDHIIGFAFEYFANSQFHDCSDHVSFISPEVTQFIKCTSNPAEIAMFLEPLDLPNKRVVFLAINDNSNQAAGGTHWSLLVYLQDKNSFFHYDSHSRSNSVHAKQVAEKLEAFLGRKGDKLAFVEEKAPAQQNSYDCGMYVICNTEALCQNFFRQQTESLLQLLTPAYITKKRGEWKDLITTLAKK
SENP8 block-2 – SENP8 protease inhibitors, primary screen, biochemical, luminescence. Sentrin-specific protease 8 (Homo sapiens), Q96LD8. purified SENP8, Z-RLRGG-aminoluciferin cleavage. inhibition, % at 10 µM. actives 1.2% (n = 330,000); in the data active = inhibition above about 50%
HSP90 refold inh – HSP90 inhibitors, primary screen, cell lysate, luminescence | inhibition, % at 5.6 µM | Rabbit reticulocyte lysate, luciferase refolding luminescence, 3 h | Heat shock protein HSP 90 (rabbit reticulocyte lysate; luciferase refolding) | actives 0.91% (n = 290,000) | AID 1789, 2009;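 active = inhibition above the screen-wide mean plus 3 SD, computed separately per campaign, cut at about 16% in these data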;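 also: inhibitors lower the luminescence because luciferase stays unfolded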
SENP7 block – SENP7 protease inhibitors, primary screen, biochemical, luminescence, uHTS. inhibition, % at 5 µM. recombinant SENP7, Z-RLRGG-aminoluciferin luminescence, 40 min. Sentrin-specific protease 7 (Homo sapiens), Q9BQF6. actives 1.5% (n = 330,000);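 active = inhibition above about 50% at the single test dose, limit read from the data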
SENP6 inh – SENP6 protease inhibitors, primary screen, biochemical, luminescence, uHTS. Sentrin-specific protease 6 (Homo sapiens), Q9GZR1. Recombinant SENP6 catalytic domain, aminoluciferin luminescence. inhibition, % at 10 µM. actives 1.8% (n = 330,000);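 active = inhibition above about 50% at the single tested dose, limit read from the data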
HSP90 inh confirm – HSP90 inhibitors, confirmation, cell lysate, luminescence; inhibition, % at 5.9 µM; actives 64% (n = 2,300); AID 1846, 2009; shares compounds with HSP90 refold inh; rabbit reticulocyte lysate, luciferase refolding luminescence, 3 h; in the data active = inhibition above about 18%
luciferase ctr – firefly luciferase inhibitors, HSP90 counter-screen, confirmation, artefact control for HSP90 inhibitor project, biochemical, luminescence, triplicate | shares compounds with HSP90 refold inh | purified native firefly luciferase | inhibition, % at 5.9 µM | actives 48% (n = 2,300) | AID 1847, 2009;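 active = inhibition above the mean inhibition of all tested sample wells plus 3 SD, cut at about 10% in these data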
SENP8 confirm – SENP8 protease inhibitors, retest, confirmation, biochemical, luminescence, single concentration. shares compounds with SENP7 block. Recombinant SENP8, Z-RLRGG-aminoluciferin luminescence, 60 min. inhibition, % at 12.5 µM. actives 40% (n = 6,200). AID 488912, 2010;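 active = mean inhibition across replicates above about 50%, limit read from the data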
SENP6 conf – SENP6 protease inhibitors, confirmation, biochemical, luminescence, single concentration. shares compounds with SENP7 block. recombinant SENP6, Z-RLRGG-aminoluciferin luminescence. inhibition, % at 12.5 µM. actives 58% (n = 6,200). AID 488915, 2010
SENP7 confirm – SENP7 protease inhibitors, retest, confirmation, biochemical, luminescence, single concentration; inhibition, % at 12.5 µM; actives 69% (n = 6,200); AID 488917, 2010; recombinant SENP7, Z-RLRGG-aminoluciferin luminescence, 40 min; shares compounds with SENP7 block
Casp3 select – caspase-3 protease inhibitors, confirmation, selectivity assay for SENP inhibitor project, biochemical, single concentration; AID 488918, 2010; purified caspase-3, Z-DEVD-aminoluciferin luminescence, 60 min; actives 60% (n = 6,200); shares compounds with SENP7 block; inhibition, % at 12.5 µM;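 active = mean inhibition above about 50%, limit read from the data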
Target sequence (P42574 28-227 limits assumed): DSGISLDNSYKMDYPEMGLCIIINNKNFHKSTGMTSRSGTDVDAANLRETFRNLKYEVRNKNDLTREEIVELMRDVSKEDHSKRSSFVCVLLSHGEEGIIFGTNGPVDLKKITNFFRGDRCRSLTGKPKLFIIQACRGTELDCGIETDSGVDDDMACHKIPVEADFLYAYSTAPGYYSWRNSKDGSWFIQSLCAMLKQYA
Luc interf – counter-screen for SENP inhibitors: luminescence interference; Pre-incubated SENP8/Z-RLRGG-aminoluciferin, luciferase luminescence interference; actives 39% (n = 6,200); shares compounds with SENP7 block; inhibition, % at 12.5 µM;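 active = mean inhibition above about 50% when retested at one dose, limit read from the data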
A number is an active result; - = inactive; . = no result shown. The list is not random: actives were taken first. Their share in the collection is about 2.7%.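 The calls were made as follows, unless noted: active = mean inhibition above about 50% in the one-dose retest (limit read from the data); inactive = the rest.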

SMILES | SENP8 block-1 | SENP8 block-2 | HSP90 refold inh | SENP7 block | SENP6 inh | HSP90 inh confirm | luciferase ctr | SENP8 confirm | SENP6 conf | SENP7 confirm | Casp3 select | Luc interf
C(=N\Nc1nc(-c2ccccc2)cs1)/c1ccncc1 | - | - | - | - | - | . | . | . | . | . | . | .
O=C(Nc1ccc2c(c1)OCCO2)c1ccc(Cl)cc1Cl | - | - | 33.2 | 66.6 | 71.3 | 39.8 | 30.2 | 70.0 | 66.1 | 86.7 | 69.9 | 64.8
COc1cccc(/C=N/Nc2ccc(S(=O)(=O)O)cc2)c1O | - | - | - | - | - | . | . | . | . | . | . | .
N/C(=N\OCc1ccc([N+](=O)[O-])cc1)c1ccccn1 | . | 90.3 | 83.6 | 95.5 | 94.9 | 91.5 | 85.7 | 93.8 | 93.6 | 100.1 | 95.3 | 71.4
CCCN1C=CC(=C2C(=O)c3ccccc3C2=O)C=C1 | - | 89.8 | 91.7 | 93.2 | 94.6 | 96.0 | 91.2 | 93.3 | 97.9 | 101.6 | 98.1 | 60.1
O=C(CSC(=S)N1CCCC1)c1ccccc1 | - | - | 19.0 | 54.2 | 63.6 | 42.8 | 43.8 | 52.1 | 51.7 | 77.5 | 69.9 | 55.5
COc1cc(-c2nc3ccccc3nc2-c2ccc(O)c(OC)c2)ccc1O | - | - | - | - | - | . | . | . | . | . | . | .
O=C(c1cc(-c2ccc3c(c2)OCO3)on1)N1CCCCC1 | - | 66 | 36 | 72 | 78 | 58 | 55 | - | 74 | 93 | 68 | -
Cc1cccc(NC(=O)Nc2cccc(F)c2)n1 | - | - | - | - | - | . | . | . | . | . | . | .
COc1ccc2oc(C(=O)Nc3ccccn3)c(C)c2c1 | - | 77.4 | 24.7 | 92.1 | 86.9 | 46.3 | 33.9 | 84.7 | 84.8 | 97.8 | 88.0 | 87.9
CC(=O)c1ccccn1 | - | - | . | - | - | . | . | . | . | . | . | .
Nc1ccc2nc3n(c(=O)c2c1)CCC3 | - | - | . | - | - | . | . | . | . | . | . | .
Nc1ccccc1C(=O)Nc1cccc(C(=O)O)c1 | - | 92 | 33 | - | 95 | 42 | 21 | 96 | 97 | 101 | 82 | 96
COc1ccc(C(=O)NCc2ccc(-c3nc4ccccc4s3)cc2)cc1OC | - | - | - | - | - | . | . | . | . | . | . | .
Cc1ccc(NC(=S)c2nc3ccccc3s2)cc1 | - | - | 23.1 | 80.4 | 60.6 | 42.1 | 26.2 | - | - | - | - | -
Cc1ccc(Sc2nc(C)c([N+](=O)[O-])c(C)c2C#N)cc1 | - | - | - | - | - | . | . | . | . | . | . | .
CC1(C)CN=C(N(C(=O)Nc2ccccc2)c2ccccc2F)S1 | - | - | - | - | - | . | . | . | . | . | . | .
COc1cc(N=Nc2c(O)c3ccccc3[nH]c2=O)c(OC)cc1N=Nc1ccccc1 | - | - | - | - | - | - | - | . | . | . | . | .
CCN(CC(=O)NC1CCS(=O)(=O)C1)C(=O)c1ccc(S(=O)(=O)N(CC)CC)cc1 (stereo not drawn) | - | - | . | - | - | . | . | . | . | . | . | .
O=C(O)c1ccc(-c2nnc(-c3ccccc3)o2)cc1 | - | 95 | 58 | 98 | 99 | 58 | 14 | - | 97 | 101 | 96 | 81
CC1CCN(c2ccc(-c3cccs3)nn2)CC1 | - | 94.0 | 80.9 | 96.1 | 98.8 | 90.1 | 84.4 | 63.9 | 96.5 | 102.0 | 94.5 | -
CCCCNC(=O)c1onc(CSc2ccc(OC)cc2)c1C(=O)O | - | - | - | - | - | . | . | . | . | . | . | .
COc1ccc(N=Nc2ccc3ccccc3c2)c(O)c1 | - | - | 29.8 | 97.6 | 98.1 | 53.4 | 54.8 | - | - | - | - | -
CC(=O)c1sc(Nc2ccccc2)nc1C | - | . | . | . | . | . | . | . | . | . | . | .
Cc1nc(-c2coc3cc(O)c(C)cc3c2=O)cs1 | - | 94 | 18 | 98 | 93 | 52 | 51 | 84 | 98 | 102 | 96 | -
SMILES | SENP8 block-1 | SENP8 block-2 | HSP90 refold inh | SENP7 block | SENP6 inh | HSP90 inh confirm | luciferase ctr | SENP8 confirm | SENP6 conf | SENP7 confirm | Casp3 select | Luc interf
Cc1cc(NC(=O)c2ccc(Br)c([N+](=O)[O-])c2)no1 | - | - | - | - | - | . | . | . | . | . | . | .
CC(C)(C)c1ccc(C(=O)O/N=C(\N)c2ccccn2)cc1 | - | 93.6 | 73.3 | 97.9 | 96.8 | 64.5 | 82.8 | 85.8 | 97.6 | 102.0 | 95.3 | 76.5
Cc1ccc(C(=O)O/N=C(\N)c2ccccn2)cc1C | - | 92.8 | 61.4 | 97.5 | 98.0 | 71.4 | 84.5 | 95.3 | 95.4 | 101.3 | 96.1 | 85.8
CC(C)c1ccc(-c2nc3ccccc3s2)cc1 | - | 97.6 | 83.5 | 99.6 | 97.6 | 97.6 | 94.1 | 97.6 | 99.5 | 101.5 | 97.4 | 96.8
C(=NOCCc1ccccc1)c1ccncc1 | - | . | . | . | . | . | . | . | . | . | . | .
COc1cccc(C(=O)NCCCNC(=O)c2ccccn2)c1 | - | - | - | - | - | . | . | . | . | . | . | .
COc1cccc(NC(=O)Nc2nc(SC(C)(C)C)ns2)c1 | - | - | - | - | - | . | . | . | . | . | . | .
Oc1cccc(-c2nc3ccccc3s2)c1 | - | 91.6 | 23.8 | 95.4 | 96.4 | 49.9 | 34.1 | - | 94.9 | 101.5 | 87.1 | 95.2
O=C(Nc1ccc(NC(=O)c2cccc([N+](=O)[O-])c2)cc1)c1cccc([N+](=O)[O-])c1 | - | - | - | - | - | . | . | . | . | . | . | .
O=C(CCCc1ccccc1)c1ccc2c(c1)OCCO2 | - | 93 | 77 | 96 | 92 | 97 | 94 | 95 | 97 | 102 | 91 | 67
NC(=O)c1ccsc1NC(=O)C1CCCN1S(=O)(=O)c1ccc(Cl)cc1 (stereo not drawn) | - | - | - | - | - | . | . | . | . | . | . | .
